For 40 compounds, growth results are on record in PubChem BioAssay (NCI).

About 83,000 compounds went through this panel and 20% of them were active in at least one assay; those are over-represented in the sample as a whole.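 Single-dose data. Exposure time 48 hours. Values below 10 considered active.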 Values without a mark were called inactive. The source made the active and inactive calls.

This experiment relates to ACHN renal. Kind of experiment: NCI-60 one-dose screen, 48 h (100 = growth as untreated, 0 = no growth, -100 = all killed). To be noted: 10 µM unless noted. The procedure: Growth inhibition of the ACHN human tumor cell line is measured as a screen for anti-cancer activity. Cells are grown in 96 well plates and exposed to the test compound for 48 hours. Compounds are tested at a single concentration, which is 10^-5 M for most compounds. The reported endpoint is percent growth (GI% or GIPRCNT), where numbers from 0 - 100% represent growth inhibition, and numbers from -100% - 0 represent cell death. For example, a value of 40 represents 60% growth inhibition. A value of 0 means no net growth occurred over the course of the experiment. A value of -40 indicates 40% of cells at the beginning of the experiment died by the end of the experiment. A value of -100 means all cells are dead at the end of the experiment.
NCI-60 Human Tumor Cell Lines Screen was performed using the standard one-dose NCI protocol, which is described in more detail at https://dtp.cancer.gov/discovery_development/nci-60/default.htm.
Compounds with GIPRCNT values below 10 were considered active. Activity score was based on GIPRCNT using the following formula: […]
Score is 0 for GIPRCNT values of 100 or above, 50 for GIPRCNT values of 0, and 100 for GIPRCNT values of -100.
Take `O=C(Nc1ccc(Cl)c(C(F)(F)F)c1)c1ccc(Nc2ccc(Cl)nn2)cc1`: the growth was 52.4%. In the case of `CCc1ccc2c(c1)N(CCO)C1=C(C(=O)OC1)C2c1cccc(Br)c1` (stereo not given) it was 47.4%. Under `CC(C)CC(NC(=O)C(CCCN=C(N)N)NC(=O)OCc1ccccc1)C(=O)NC(CNC(=O)/C=C/c1ccccc1)C(C)C` (stereo not given) stands 91.9%. Under `COc1ccc(-c2cnc3ccnn3c2-c2cc(OC)c(OC)c(OC)c2)cc1` stands 47.3%; under `COc1ccccc1NC(=O)OCC12COCN1COC2`, 102%.

Take `CCOC(=O)C(=CNc1ccccc1Cl)C(=O)OCC`: the growth is 79.2%.

`COc1ccc(/C(=C\c2cc(OC)c(OC)c(OC)c2)C(=O)N2CCN(c3ccccc3)CC2)cc1O`: the growth is 98.3%. In the case of `C/C(=N\OC(=O)Nc1ccccc1)c1ccccc1` it was 106%; in that of `CC[C@H](Nc1nc(C)nc(N)c1C#N)c1nc2cccc(NCc3ccc(C(=O)NO)cc3)c2c(=O)n1-c1ccccc1`, 2.03% (active). As for `CC1=C(O)C(=O)C(c2c(C)cc(C)c(Br)c2C)=C(O)C1=O`, the growth is 54%. Under `Nc1nc(N)c2c(n1)NC(c1sc(Cl)nc1Cl)CC(c1ccc3c(c1)OCO3)=N2` (stereo not given) stands 45%; under `C/C=C(\C)C(C(=O)NC1CCCCC1)N(C(=O)C1CCc2cc(F)ccc2O1)c1ccc([N+](=O)[O-])cc1` (stereo not given), 89.7%.

Consider `CCOc1cccc(/C=N/NC(=O)Cc2ccc(Nc3ccnc(C(F)(F)F)c3)cc2)c1O`, for which the growth was 6.94% (active). In the case of `CN=C1C=C/C(=N/N=c2/ccn(O)cc2C)C=C1C` it was 93.8%; in that of `CN(C)c1ccc(/C=C(\C#N)c2nc3ccccc3n2C)cc1`, 55.3%. In the case of `COc1ccc(-n2nc(C(=O)NCC(=O)Nc3nc4cc(OC)ccc4s3)c3ccccc3c2=O)cc1` it was -1.26% (active). In the case of `COC(=O)CNS(=O)(=O)c1ccc2c(c1)Cc1cc(S(=O)(=O)NCC(=O)OC)ccc1-2` it was 102%. For the compound `O=c1cc(N2CCOCC2)oc2c(-c3ccc4c(c3)OCCO4)csc12`, the growth was 6.19% (active). Under `FC(F)(F)c1ccc(/C=N/Nc2nnc3n2N=C(c2ccc(Cl)cc2)CS3)cc1` stands 28.4%; under `CN1CCN(Cc2ccc(NC(=O)c3cnc(F)c(C#Cc4cnc(N)c5ncccc45)c3)cc2C(F)(F)F)CC1`, 10.1%; under `Clc1cn2cc(-c3ccc(Cl)c(Cl)c3Cl)nc2s1`, 101%. Regarding `Clc1ccc(Nc2ncnc3c2sc2ncccc23)c(Cl)c1`, the growth is 9.32% (active).

In the case of `COC(=O)c1cc(Cl)cc([N+](=O)[O-])c1O`, the growth was 106%. In the case of `O=C(O)c1cn(-c2ccccc2)nc1-c1ccc(O)cc1` it was 99.4%; in that of `Cc1cc(C)cc(Nc2cc(C)nc3nc(C(F)(F)F)nn23)c1`, 28.6%. Under `COc1ccc(NC(=O)c2ccc(C(F)(F)F)nc2Nc2ccc(Cl)cc2C)cc1Cl` stands 14.5%; under `O=C(/C=C/c1cccc([N+](=O)[O-])c1)c1ccc(Nc2nc(N3CCCCC3)nc(N3CCCCC3)n2)cc1`, 102%. In the case of `CC1=NN(c2cccc(S(N)(=O)=O)c2)C(=O)C1` it was 99.6%. For `c1ccc(-c2[nH]c3ccccc3c2-c2ccccc2)cc1`, the growth was 93.2%. `Nc1ncnc2c1N=C(c1ccc(F)cc1)CC(c1sc(Cl)nc1Cl)N2` (stereo not given): the growth was 95.5%. Under `N#Cc1nc(-c2ccc(Cl)cc2)cc(-c2ccc(Nc3nc(N4CCCCC4)nc(N4CCCCC4)n3)cc2)c1N` stands 96.8%; under `O=C1c2ccccc2C2N1CCC1CCc3ccccc3N12` (stereo not given), 99.3%; under `Cc1cc(C)c2c(n1)sc1c(Nc3ccc(O)cc3)ncnc12`, 16%. In the case of `ClCc1cccc(CSc2ncnc3c2ncn3Cc2cccc(CCl)c2)c1` it was 70.1%; in that of `COc1cc2nccc(Oc3ccc(NC(=O)C4(C(=O)Nc5ccc(F)cc5)CC4)cc3)c2cc1Oc1ccc(N)cn1`, 18.6%; in that of `Oc1ccc(Nc2ncnc3c2sc2ncccc23)cc1`, 9.05% (active). In the case of `CC(=O)N(C)c1ccc(Nc2cc(C)[nH]c3ccc4ncnc4c23)cc1` it was 55.4%; in that of `CCOC(=O)Nc1ccc2nc(-c3cscn3)[nH]c2c1`, 73.9%; in that of `CN1CCN(Cc2ccc(NC(=O)c3cccc(C#Cc4cnc(N)c5ncccc45)c3F)cc2C(F)(F)F)CC1`, -77.2% (active). Take `CCOC(=O)c1sc2nc(-c3cc4ccccc4o3)cc(-c3ccc(Cl)cc3)c2c1N`: the growth is 80.9%.
